Among the data in PubChem BioAssay (EPA / NIEHS) are outcome and AC50 values, retold here.

Broadly, the AC50 is the concentration at which the activity in the assay is half-maximal.

The structures appear in SMILES notation. The source made the active and inactive calls. The calls were made as follows: active = hit-call score of the fitted dose curve at least 0.9, where 1 is the maximum; inactive = score below 0.9.

The nature of assay [1]: ATG_CRE_CIS: Attagene CIS-FACTORIAL HepG2 Assay for human cAMP Responsive Element (CRE) binding protein 3 (AID 2282926). Particulars: HepG2 CRE cis-reporter, Attagene multiplexed mRNA; actives raise or lower the signal. Summed up: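 Transfected HepG2 were treated for 24 hours, then RNA was extracted and reporter cDNA amplified with sequence-specific primers. Labelled fragments were separated by capillary electrophoresis, and the CRE signal was fitted bidirectionally with DMSO as baseline.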

Assay [2] addresses CCAAT/enhancer-binding protein beta (Homo sapiens) (UniProt P17676). The assay is described as follows: ATG_C_EBP_CIS: Attagene CIS-FACTORIAL HepG2 Assay for human CCAAT/Enhancer Binding Protein (C/EBP) beta (AID 2282927). Conditions: HepG2 Attagene cis-factorial transcription factor reporter; actives raise or lower the signal. Summed up:
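HepG2 transiently transfected with multiplexed reporter units under cis-regulatory promoters reporting endogenous C/EBPb activity. After 24 h exposure, reporter mRNA assayed by RT-PCR, fluorescent labelling, HpaI digestion and capillary electrophoresis; bidirectional fitting versus DMSO.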

The nature of assay [3]: ATG_CMV_CIS: Attagene CIS-FACTORIAL HepG2 Assay for human CMV (Internal Marker) (AID 2282928).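 Also: endpoint acts as a background internal control marker rather than a target.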 Conditions: HepG2 CMV promoter reporter, transcription factor profiling; actives raise or lower the signal. Summed up: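 Endogenous transcription factor activity read in HepG2 via transfected cis-promoter reporter units. After 24 h dosing, reporter mRNA measured by RT-PCR/capillary electrophoresis; gain or loss of signal fit relative to DMSO.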

Assay [4] can be described thus: ATG_DR4_LXR_CIS: Attagene CIS-FACTORIAL HepG2 Assay for human Liver X Receptor (LXR), DR4 submotif (AID 2282929). Conditions: HepG2 Attagene DR4 cis-reporter, mRNA transcription; actives raise or lower the signal. The method in brief: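 After transient transfection with multiplexed cis-promoter reporter units, HepG2 cells received test chemicals for 24 h. Reporter mRNA induction, detected by fluorescence after RT-PCR and capillary electrophoresis, was scored relative to DMSO.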

For assay [5], the target named is Aryl hydrocarbon receptor (Homo sapiens) (UniProt P35869). Description: ATG_Ahr_CIS: Attagene CIS-FACTORIAL HepG2 Assay for human Aryl Hydrocarbon Receptor (Ahr) (AID 2282930). Conditions: HepG2 AhR cis-factorial reporter transcription; actives raise or lower the signal. The method in brief: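 HepG2 cells transiently transfected with cis-element-driven multiplexed reporter units; endogenous AhR activity read as reporter mRNA 24 h after dosing, via RT-PCR, 6-FAM labelling, HpaI digestion and capillary electrophoresis. Bidirectional fit relative to DMSO.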
Aryl hydrocarbon receptor (Homo sapiens), sequence (P35869 whole entry, looked up): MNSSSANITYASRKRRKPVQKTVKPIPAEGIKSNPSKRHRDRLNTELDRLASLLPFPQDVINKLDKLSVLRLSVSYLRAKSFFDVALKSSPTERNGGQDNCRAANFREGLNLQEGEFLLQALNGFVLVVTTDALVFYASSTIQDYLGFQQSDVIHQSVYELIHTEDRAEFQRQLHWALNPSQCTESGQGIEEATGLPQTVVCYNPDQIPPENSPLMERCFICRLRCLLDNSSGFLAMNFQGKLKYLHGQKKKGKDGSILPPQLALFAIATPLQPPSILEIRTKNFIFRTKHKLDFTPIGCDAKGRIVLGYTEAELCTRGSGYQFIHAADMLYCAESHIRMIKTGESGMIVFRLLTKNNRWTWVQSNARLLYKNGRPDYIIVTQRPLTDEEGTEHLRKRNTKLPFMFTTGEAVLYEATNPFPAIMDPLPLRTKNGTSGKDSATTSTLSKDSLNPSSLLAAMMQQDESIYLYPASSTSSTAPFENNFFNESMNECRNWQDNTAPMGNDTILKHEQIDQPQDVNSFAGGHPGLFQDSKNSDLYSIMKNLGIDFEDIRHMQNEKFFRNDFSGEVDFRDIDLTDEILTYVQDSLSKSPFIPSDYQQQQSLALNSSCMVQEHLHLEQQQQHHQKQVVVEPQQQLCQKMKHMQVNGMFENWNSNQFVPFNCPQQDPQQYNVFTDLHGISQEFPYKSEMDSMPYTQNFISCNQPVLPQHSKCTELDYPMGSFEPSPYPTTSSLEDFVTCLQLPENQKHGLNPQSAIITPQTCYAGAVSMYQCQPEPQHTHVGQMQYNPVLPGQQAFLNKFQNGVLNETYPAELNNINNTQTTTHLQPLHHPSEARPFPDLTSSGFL

Assay [6] is described as follows: ATG_AP_1_CIS: Attagene CIS-FACTORIAL HepG2 Assay for human Activator Protein 1 (AP-1) (AID 2282931). Particulars: HepG2 Attagene cis-factorial AP-1 reporter mRNA; actives raise or lower the signal. Summed up:
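After 24 h incubation with test chemical, RNA from transfected HepG2 cells was reverse-transcribed, amplified, fluorescently labelled and digested before capillary electrophoresis. Reporters were driven by cis-regulatory promoters; activity fitted bidirectionally versus DMSO.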

A short description of assay [7]: ATG_AP_2_CIS: Attagene CIS-FACTORIAL HepG2 Assay for human Activator Protein 2 (AP-2) (AID 2282932). Conditions: HepG2 AP-2 cis-reporter, Attagene transcription factor profiling; actives raise or lower the signal. Summed up: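 HepG2 cells transiently transfected with cis-element reporter units and exposed for 24 h. Reporter mRNA measured by RT-PCR, FAM labelling, HpaI digestion and capillary electrophoresis. Changes in either direction fitted relative to DMSO.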

A short description of assay [8]: ATG_BRE_CIS: Attagene CIS-FACTORIAL HepG2 Assay for human Bone Morphogenetic Protein (BMP) Response Element (BRE) (AID 2282933). Conditions: HepG2 BMP response element reporter, Attagene transcription factor profiling; actives raise or lower the signal. The method in brief:
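Endogenous transcription factor activity at a BMP response element was monitored in transfected HepG2 cells 24 h after dosing. Fluorescent RT-PCR products were resolved by capillary electrophoresis, and activity was fitted in both directions versus DMSO.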

In assay [9] the target is Retinoic acid receptor alpha (Homo sapiens) (UniProt P10276). Description: ATG_DR5_RAR_CIS: Attagene CIS-FACTORIAL HepG2 Assay for human Retinoic Acid Receptor Alpha (RARE), DR5 submotif (AID 2282934). Particulars: HepG2 Attagene cis-factorial RARE DR5 reporter, mRNA; actives raise or lower the signal. Summed up: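 HepG2 cells transiently transfected with multiplexed reporter units; DR5 cis-element drives reporter through endogenous transcription factors. After 24 h dosing, reporter mRNA quantified by RT-PCR, fluorescent labeling, HpaI digestion and capillary electrophoresis; bidirectional fitting versus DMSO.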
Retinoic acid receptor alpha (Homo sapiens), sequence (P10276 whole entry, looked up): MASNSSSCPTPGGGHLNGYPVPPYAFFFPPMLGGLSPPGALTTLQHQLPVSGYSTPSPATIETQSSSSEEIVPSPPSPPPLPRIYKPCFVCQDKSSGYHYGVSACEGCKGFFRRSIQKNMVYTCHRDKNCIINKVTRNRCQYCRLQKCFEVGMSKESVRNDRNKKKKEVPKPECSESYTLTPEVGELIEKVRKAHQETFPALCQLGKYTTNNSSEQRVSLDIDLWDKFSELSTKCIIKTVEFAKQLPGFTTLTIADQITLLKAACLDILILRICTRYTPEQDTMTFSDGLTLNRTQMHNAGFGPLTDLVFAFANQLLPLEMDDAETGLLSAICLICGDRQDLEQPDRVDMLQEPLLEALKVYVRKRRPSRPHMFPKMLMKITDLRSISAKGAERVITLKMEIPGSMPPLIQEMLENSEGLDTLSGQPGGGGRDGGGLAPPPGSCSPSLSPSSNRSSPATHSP

Assay [10] addresses Transcription factor E2F1 (Homo sapiens) (UniProt Q01094). Description: ATG_E2F_CIS: Attagene CIS-FACTORIAL HepG2 Assay for human E2F Transcription Factor 1 (AID 2282935). Particulars: HepG2 Attagene cis-reporter, E2F reporter RNA transcripts; actives raise or lower the signal. The method in brief: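 Endogenous E2F1 activity read through cis-promoter reporter units transfected into HepG2. After 24 h compound treatment, reporter mRNA measured by RT-PCR, HpaI digestion and capillary electrophoresis. Bidirectional fit versus DMSO.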

A short description of assay [11]: ATG_E_Box_CIS: Attagene CIS-FACTORIAL HepG2 Assay for human Enhancer Box (E-box) (AID 2282936). Conditions: HepG2 E-box cis-reporter transcription, actives raise or lower the signal. The method in brief: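 HepG2 cells transiently transfected with multiplexed cis-element reporter units, dosed 24 h; reporter mRNA quantified by RT-PCR, 6-FAM labelling, HpaI digestion and capillary electrophoresis. E-box (USF1) signal fitted bidirectionally vs DMSO.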

Assay [12] can be described thus: ATG_M_61_CIS: Attagene CIS-FACTORIAL HepG2 Assay for M61 Transcription Factor (Internal Marker) (AID 2282937). Particulars: HepG2 Attagene CIS-FACTORIAL M61 internal marker reporter; actives raise or lower the signal. Summed up:
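Using transiently transfected HepG2 liver cells, reporter transcript levels were assessed 24 h post-dosing by RT-PCR and capillary electrophoresis. Changes in either direction were fitted relative to DMSO controls.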

Assay [13] in a line: ATG_EGR_CIS: Attagene CIS-FACTORIAL HepG2 Assay for human Early Growth Response 1 (EGR1) (AID 2282938). Conditions: HepG2 Attagene CIS-FACTORIAL EGR reporter mRNA; actives raise or lower the signal. Summed up: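 Fluorescent capillary-electrophoresis signal of reporter cDNA fragments serves as read-out. HepG2 cells bear transiently transfected cis-promoter reporter units and are exposed 24 h; gain- or loss-of-signal is fitted against DMSO.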

Assay [14] in a line: ATG_M_19_CIS: Attagene CIS-FACTORIAL HepG2 Assay for M19 Transcription Factor (Internal Marker) (AID 2282939). Conditions: HepG2 Attagene CIS-FACTORIAL M19 internal marker reporter; actives raise or lower the signal. The method in brief:
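Background-control endpoint from a multiplexed HepG2 reporter panel. Cells carrying cis-regulated reporter constructs are treated 24 h, then reporter transcripts are amplified, fluorescently labelled and sized by capillary electrophoresis. DMSO defines baseline.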

Assay [15] can be described thus: ATG_Ets_CIS: Attagene CIS-FACTORIAL HepG2 Assay for human Erythroblast Transformation Specific (ETS) (AID 2282941). Particulars: HepG2 ETS cis-reporter transcription, actives raise or lower the signal. Summed up: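 Steps: transfect HepG2 with multiple reporter units; treat compound 24 h; isolate RNA, DNase-treat, reverse-transcribe; PCR-amplify, label with 6-FAM, digest with HpaI; separate by capillary electrophoresis. Activity fitted both directions versus DMSO.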

Assay [16] concerns the target Hepatocyte nuclear factor 3-beta (Homo sapiens) (UniProt Q9Y261). The assay is described as follows: ATG_FoxA2_CIS: Attagene CIS-FACTORIAL HepG2 Assay for human Forkhead box A2 (FOXA2) (AID 2282942). Particulars: HepG2 cis-reporter transcription factor activity, 24 h; actives raise or lower the signal. Summed up: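 Fluorescence signal of reporter cDNA fragments, separated by capillary electrophoresis, reflects endogenous transcription factor activity in transfected HepG2 after 24 h. Both increases and decreases fitted against DMSO.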

A short description of assay [17]: ATG_FoxO_CIS: Attagene CIS-FACTORIAL HepG2 Assay for human Forkhead box O (FoxO) (AID 2282943). Particulars: HepG2 Attagene cis-reporter, FoxO element, mRNA; actives raise or lower the signal. Summed up:
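HepG2 cells transiently transfected with cis-element-driven reporter units report endogenous FoxO activity. After 24 h chemical exposure, reporter mRNA quantified by RT-PCR, fluorescent labeling, HpaI digestion and capillary electrophoresis; bidirectional fit versus DMSO.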

Assay [18] is described as follows: ATG_GATA_CIS: Attagene CIS-FACTORIAL HepG2 Assay for human GATA Binding Protein (AID 2282944). Conditions: HepG2 GATA cis-element reporter, Attagene multiplex mRNA; actives raise or lower the signal. The method in brief: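 Endogenous transcription factor activity was captured through cis-promoter-driven reporters in transfected HepG2 cells. After 24 h exposure, reporter transcripts were quantified by RT-PCR with fluorescent capillary electrophoresis, and responses fitted both directions against DMSO.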

Assay [19] in a line: ATG_GLI_CIS: Attagene CIS-FACTORIAL HepG2 Assay for human Zinc Finger Protein GLI1 (AID 2282945). Conditions: HepG2, Attagene cis-factorial reporter mRNA, GLI element; actives raise or lower the signal. Summed up: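 Transiently transfected HepG2 cells report endogenous transcription factor activity via cis-element-driven reporter units. After 24 h compound exposure, reporter mRNA was measured by RT-PCR with capillary electrophoresis; bidirectional fitting against DMSO baseline.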

Hepatocyte nuclear factor 3-beta (Homo sapiens), sequence (Q9Y261 whole entry, looked up, the tested form may be a part): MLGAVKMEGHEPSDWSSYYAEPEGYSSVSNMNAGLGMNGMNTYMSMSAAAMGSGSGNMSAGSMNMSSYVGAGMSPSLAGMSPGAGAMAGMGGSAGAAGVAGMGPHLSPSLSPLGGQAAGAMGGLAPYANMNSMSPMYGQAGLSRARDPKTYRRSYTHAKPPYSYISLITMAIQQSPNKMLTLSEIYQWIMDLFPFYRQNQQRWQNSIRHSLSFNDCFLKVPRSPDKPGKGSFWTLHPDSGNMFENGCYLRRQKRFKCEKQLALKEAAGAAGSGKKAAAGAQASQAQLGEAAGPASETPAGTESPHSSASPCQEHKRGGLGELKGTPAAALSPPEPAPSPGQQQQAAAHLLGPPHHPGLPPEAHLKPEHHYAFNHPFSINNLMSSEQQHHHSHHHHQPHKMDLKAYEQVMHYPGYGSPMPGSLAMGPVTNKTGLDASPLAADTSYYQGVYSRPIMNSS
CCAAT/enhancer-binding protein beta (Homo sapiens), sequence (P17676 whole entry, looked up): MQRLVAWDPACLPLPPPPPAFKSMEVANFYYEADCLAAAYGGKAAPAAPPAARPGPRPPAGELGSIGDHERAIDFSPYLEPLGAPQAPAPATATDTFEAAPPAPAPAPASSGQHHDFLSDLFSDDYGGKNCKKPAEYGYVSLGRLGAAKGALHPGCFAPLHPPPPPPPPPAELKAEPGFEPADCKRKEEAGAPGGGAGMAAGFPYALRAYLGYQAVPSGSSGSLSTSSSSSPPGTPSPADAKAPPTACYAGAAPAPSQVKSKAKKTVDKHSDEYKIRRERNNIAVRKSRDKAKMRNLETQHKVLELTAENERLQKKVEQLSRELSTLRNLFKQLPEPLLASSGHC
Transcription factor E2F1 (Homo sapiens), sequence (Q01094 whole entry, looked up): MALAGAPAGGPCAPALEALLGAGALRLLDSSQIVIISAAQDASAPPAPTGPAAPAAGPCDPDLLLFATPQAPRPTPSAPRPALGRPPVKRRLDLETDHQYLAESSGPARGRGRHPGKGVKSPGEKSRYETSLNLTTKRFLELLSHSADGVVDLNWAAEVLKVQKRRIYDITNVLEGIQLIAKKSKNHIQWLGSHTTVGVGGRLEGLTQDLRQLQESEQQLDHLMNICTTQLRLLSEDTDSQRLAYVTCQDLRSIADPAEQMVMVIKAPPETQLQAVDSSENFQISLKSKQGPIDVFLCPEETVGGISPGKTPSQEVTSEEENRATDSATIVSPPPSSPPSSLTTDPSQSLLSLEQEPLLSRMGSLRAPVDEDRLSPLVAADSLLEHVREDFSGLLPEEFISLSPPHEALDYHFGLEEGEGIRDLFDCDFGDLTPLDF

For `CC(=O)NCCO`, the outcome in [1], in assay [2], in assay [3], in assay [4], in assay [5] and in assay [6] was inactive. Besides, the result in [7], in assay [8], in [9], in assay [10], in [11] and in [12] was inactive. The result in assay [13], in assay [14], in assay [15], in assay [16], in [17] and in [18] was inactive. For the same molecule, the molecule was classed as inactive in assay [19].
Take `CCCCCCC(O)CCCCCCCCCCC(=O)O` (stereo unspecified): the molecule was called inactive in assay [1], in assay [2], in assay [3], in assay [4], in assay [5] and in [6]. The outcome in assay [7], in [8], in assay [9], in assay [10], in [11] and in assay [12] was inactive. The call in assay [13], in assay [14], in assay [15], in [16], in [17] and in assay [18] was inactive. In addition, the call in assay [19] was inactive.
As for `COc1ccc(CCC(C)=O)cc1`, the molecule was called inactive in [1], in assay [2], in assay [3], in [4], in assay [5] and in assay [6]. For the same molecule, the outcome in [7], in assay [8], in [9], in assay [10], in assay [11] and in assay [12] was inactive. Moreover, the call in assay [13], in assay [14], in [15], in [16], in assay [17] and in assay [18] was inactive. Also, the call in assay [19] was inactive.
`COc1ccc(OC)c(N=Nc2c(O)ccc3ccccc23)c1`: the molecule was called inactive in assay [1], in assay [2], in assay [3], in assay [4], in assay [6] and in [7]. In addition, the call in [8], in assay [9], in assay [10], in assay [11], in [12] and in [13] was inactive. In addition, the molecule was called inactive in [14], in assay [15], in assay [16], in [17], in [18] and in assay [19]. Also, the concentration at half-maximal activity (AC50) in assay [5] is 510 nM (active).
